A selection: hits, their analogues and other compounds. The true share with any hit is near 2.4%.
D2 PAM-1 – human D2 receptor positive allosteric modulation; AID 624464; DiscoveRx D2 beta-arrestin cells, luminescence, 90 min; 100% = 57 uM dopamine signal; actives 0.23% (n = 360,000); potentiation, % (no concentration beside the values); P14416; in the data active = potentiation above about 50%; inconclusive = mostly about 30% to 49%
Target sequence (P14416 whole entry, looked up): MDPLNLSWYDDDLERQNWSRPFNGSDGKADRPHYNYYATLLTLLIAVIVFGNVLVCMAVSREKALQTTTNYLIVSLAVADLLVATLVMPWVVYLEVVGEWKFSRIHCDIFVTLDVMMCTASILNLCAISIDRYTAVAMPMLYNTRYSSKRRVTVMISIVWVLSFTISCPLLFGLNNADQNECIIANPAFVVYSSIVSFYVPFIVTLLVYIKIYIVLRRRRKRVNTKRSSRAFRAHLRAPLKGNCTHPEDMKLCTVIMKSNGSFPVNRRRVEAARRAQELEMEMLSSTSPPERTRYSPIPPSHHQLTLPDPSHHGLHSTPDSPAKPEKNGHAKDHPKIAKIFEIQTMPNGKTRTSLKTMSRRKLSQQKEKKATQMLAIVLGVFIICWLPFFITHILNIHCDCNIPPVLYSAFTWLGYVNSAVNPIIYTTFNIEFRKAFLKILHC
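PathHunter beta-arrestin assay in DiscoveRx D2 cells. Compounds were added with an EC20 of dopamine (50 nM final) for 90 min at 37 deg C. Luminescence was read 1 h after detection reagent, with 57 uM dopamine as the EC100 control.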
D2 antagonist – antagonists of human D2 dopamine receptor. inhibition, % at 10 µM. HEK293 TREx D2 cells, calcium flux, dopamine EC80. actives 2% (n = 340,000). AID 485344; in the data active = inhibition above about 30%; inactive = below that, where a call was filed; also: 0% is about no effect
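Antagonism is scored as inhibition of an EC80 dopamine-evoked calcium signal in a force-coupled, tetracycline-inducible HEK293 T-REx D2 line, with compound present 180 s before agonist.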
D2 ag-1 – activates the human D2 dopamine receptor | P14416 | DiscoveRx PathHunter D2 beta-arrestin, luminescence, 90 min; 100% = 57 uM dopamine signal | activation, % (no concentration beside the values) | actives 0.084% (n = 360,000) | AID 624465; in the data active = activation above about 40%; inconclusive = between about 15% and that limit
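Agonist mode: compounds alone added to overnight-plated D2 PathHunter cells for 90 min at 37 C, with 57 uM final dopamine (EC100) defining full response. Beta-arrestin recruitment detected by chemiluminescent reagent, read after 1 h at ambient temperature.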
D2 ag-2 – D2 dopamine receptor (human) agonism. HEK293 T-REx D2 cells, calcium flux agonist mode. actives 0.53% (n = 340,000). activation, % at 2 µM;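 active = activation over 3 SD above normal in the single-dose calcium agonist read, cut at about 30% in these data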; also: 0% is about no effect
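Tetracycline-induced HEK293 Trex cells with D2 receptor force-coupled to calcium signaling, plated overnight at 30 C and loaded with no-wash calcium dye. Calcium flux read kinetically for 180 s after compound addition; responses flag agonists.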
D2 PAM-2 – D2 dopamine receptor (human) potentiation; actives 0.34% (n = 340,000); potentiation, % at 10 µM; P14416; HEK293 T-REx D2, calcium flux, EC20 dopamine potentiation;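 active = potentiation over 3 SD above the plate norm, cut at about 30% in these data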; also: 0% is about no effect
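Calcium flux readout, no-wash dye, 1 read/s. Inducible HEK293 Trex D2 line, overnight 30 C. Compound alone 180 s (agonist flags), then EC20 dopamine, another 180 s to score potentiation.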
Starred values were filed as active, the others as inactive; ? = inconclusive; / = not tested or not shown.

SMILES | D2 PAM-1 | D2 antagonist | D2 ag-1 | D2 ag-2 | D2 PAM-2
CC(=O)Nc1ccc(NC(=O)C(C)OC(=O)CCc2nc3ccccc3s2)cc1 (configuration not stated) | 2.2 | -9.6 | 5.5 | -1.0 | 6.6
CCOC(=O)C1CCCN(S(=O)(=O)c2cc(-c3cc(C)no3)ccc2C)C1 (configuration not stated) | / | / | / | -0.8 | 4.8
CCCCN(C)Cc1c(O)ccc2c(-c3ccccc3)cc(=O)oc12 | -42.8 | 64.1* | -0.8 | 0.0 | /
CC(C)c1ccc(N(C(=O)CNC(=O)c2ccco2)C(C(=O)NC2CCCC2)c2ccncc2)cc1 (configuration not stated) | -13.9 | 31.4* | -6.0 | 0.1 | -9.7
Cc1nn(C(C)C(=O)Nc2ccc(Cl)cn2)c(C)c1[N+](=O)[O-] (configuration not stated) | -18.0 | -7.7 | -0.3 | -0.4 | -8.7
CCCN(CCO)CCCc1ccccc1 | -21.5 | -3.0 | 0.4 | 0.4 | 5.8
Cc1cc2oc(=O)cc(CSc3nnc(-c4cccs4)o3)c2cc1C(C)C | 1.2 | 36.4* | -3.5 | 0.5 | -9.3
CN(CCOc1cccc(C(F)(F)F)c1)Cc1ccccc1 | -19.8 | / | -6.7 | / | /
Cc1nnnn1CC(=O)Nc1ccccc1[N+](=O)[O-] | 2.3 | 36.5* | 2.1 | -0.7 | -2.7
Cc1nc2ncccn2c1-c1csc(NCc2ccco2)n1 | -20.3 | 1.0 | 0.8 | 0.3 | 37.9*
COc1ccc(C(=O)N2CCN(Cc3cc(OC)ccc3OC)CC2)cc1 | -2.8 | -36.1 | 0.5 | 0.2 | -24.9
Cc1cccc(NC(=O)NNC(=O)c2sccc2-n2cccc2)c1 | -1.2 | -0.3 | -0.4 | -0.6 | 2.1
CCOc1ccccc1C1NC(=O)NC(C)=C1C(=O)OC1CCCC1C (configuration not stated) | -3.1 | -14.1 | -0.9 | -0.9 | -6.8
CC(=O)NCC1CCCN(Cc2cn(-c3ccccc3)nc2-c2ccc3c(c2)OCO3)C1 (configuration not stated) | -13.2 | -12.6 | 1.1 | 0.0 | -21.0
C=CCn1c(COc2ccccc2)nnc1SCC(=O)O | -23.6 | -5.9 | -2.0 | 0.4 | 32.5*
CCN(C(=O)CSc1nc2c(cnn2-c2ccccc2)c(=O)[nH]1)C1CCS(=O)(=O)C1 (configuration not stated) | -14.3 | / | 1.8 | / | /
O=C(Nc1ccc2oc(-c3ccccc3)nc2c1)c1cc(-n2cnnc2)ccc1Cl | -0.5 | / | 4.1 | / | /
C=CCc1cc(Cl)ccc1OCCNCCOC | -23.1 | 55.2* | -3.8 | 0.2 | -48.7
CC(C)=CCN1CCC(n2nccc2NC(=O)c2ccccc2Cl)CC1 | -24.1 | 15.6 | -7.3 | 0.0 | -16.9
O=C1Cc2cc(S(=O)(=O)N3CCN(c4ccccc4)CC3)ccc2N1 | -6.7 | -13.7 | -6.1 | 0.5 | -2.1
O=C(O)c1ccc(Nc2ncnc3ccccc23)cc1 | -7.3 | 31.7* | -0.8 | 2.6 | 2.1
COc1ccccc1N1CCN(/N=C/c2cccc(OC)c2O)CC1 | -6.3 | 58.9* | -8.9 | -2.6 | -5.1
O=C(OCn1nnc2ccccc2c1=O)c1ccc2ncsc2c1 | 7.5 | 2.3 | -2.4 | -0.3 | 6.3
O=c1cc(CN2CCN(Cc3ccccc3)CC2)c2cc(Cl)ccc2o1 | -47.1 | 3.7 | -7.6 | -0.7 | -7.4
O=C1Cc2cc(CCN3CCN(c4nsc5ccccc45)CC3)c(Cl)cc2N1 | / | 84.1* | / | -0.3 | -25.2
SMILES | D2 PAM-1 | D2 antagonist | D2 ag-1 | D2 ag-2 | D2 PAM-2
O=C(Nc1ccccc1)c1cccc2c(Br)cccc12 | 21.2 | -15.1 | -0.6 | -1.1 | -1.4
CCCCN(CC)Cc1c(O)ccc2c(-c3ccccc3)cc(=O)oc12 | -35.1 | -10.2 | -2.8 | -1.0 | -25.9
CCOc1cc(-c2c(C)c(C)nc(N)c2C#N)ccc1O | 8.8 | 8.1 | ? | 13.4 | -22.7
Cc1ccc(NC(=O)COc2coc(CN3CCN(Cc4ccccc4)CC3)cc2=O)cc1 | -7.0 | 3.9 | 3.7 | -1.3 | 11.3
Cc1cc(Cl)ccc1OCC(=O)NNC(=O)CCOc1ccccc1 | -3.0 | 31.1* | -1.4 | -0.9 | 4.0
CCCCn1c(N)c(N(CC)C(=O)c2cccc(F)c2)c(=O)[nH]c1=O | -3.7 | -1.8 | -5.0 | 3.6 | -2.7
CCOC(=O)/C=c1\s/c(=C\c2ccc3c(c2)OCCO3)c(=O)n1CC(=O)NCC1CCCO1 (configuration not stated) | -7.8 | 55.0* | -1.6 | 0.2 | -3.9
CC1CCN(S(=O)(=O)c2csc(C(N)=O)c2)CC1 | / | / | / | 0.0 | -2.7
Cc1ccc(-c2noc(CCC(=O)NCCCN3CCN(c4cccc(Cl)c4)CC3)n2)cc1 | -43.7 | -18.3 | -4.9 | -0.2 | 8.5
CCCSc1nnc2n(Cc3ccccc3)c(=O)c3c4c(sc3n12)CCC4 | / | / | / | / | -2.0
Cc1oc2ccc(O)c(CN3CCOCC3)c2c1C(=O)c1ccc(Cl)cc1 | 21.3 | -3.2 | -0.6 | -1.6 | 8.4
Cn1c(CCN2CCCCC2)nc2cc(NS(=O)(=O)c3ccc(Cl)cc3)ccc21 | -35.6 | 13.6 | -0.7 | 0.3 | 3.3
Cc1ccc(C2=CC(c3ccccc3C)n3c(nc4ccccc43)N2)cc1 (configuration not stated) | / | / | / | 0.5 | -17.0
COc1ccc(OC)c(N2CC(O)(c3cccs3)[N+]3=C2SCCC3)c1 (configuration not stated) | -48.1 | 40.0* | -4.1 | 3.8 | -25.0
O=c1c2ccccc2nc(SCc2ccc([N+](=O)[O-])cc2)n1-c1ccccc1 | -5.3 | -2.7 | 2.8 | / | -4.0
CC1=C(C(=O)OCc2ccccc2)C(c2cccc([N+](=O)[O-])c2)NC(=O)N1 (configuration not stated) | 59.2* | 1.9 | 3.6 | 0.6 | 4.1
Cc1ccccc1Cn1ccc(NC(=O)c2nn(C)cc2[N+](=O)[O-])n1 | -7.0 | 31.0* | 1.7 | 2.2 | 9.1
Cc1cccc(N2CCN(c3ccc(N4C(=O)CCCC4=O)cc3[N+](=O)[O-])CC2)c1C | -1.2 | -1.3 | 1.7 | -1.3 | 6.3
O=C(CCc1ccc(O)c(O)c1)N/N=C/c1ccc2c(c1)OCO2 | -0.8 | 42.3* | ? | 18.7 | 2.0
COc1ccc(N(C(=O)CNC(=O)c2cccs2)C(C(=O)NCC2CCCO2)c2ccccc2)cc1 (configuration not stated) | -1.8 | 80.4* | 4.1 | -0.1 | -16.3
O=C(O)/C(=C/c1ccco1)NC(=O)c1ccccc1 | -12.3 | 33.7* | -0.6 | 0.9 | 0.5
Cc1cc(C)cc(N2C(=O)C3C4C=CC(C4)C3C2=O)c1 (configuration not stated) | 11.6 | / | -0.4 | / | 37.4*
Cc1cccc(/C(N)=N/OC(=O)c2ccco2)c1 | 56.1* | 1.1 | 12.6 | 0.5 | -3.9
O=C(CCn1nc(-c2ccccc2)ccc1=O)NCCCN1CCCCCC1 | 3.4 | 7.4 | -0.8 | 0.4 | -0.2
Cc1ccc(NC(=O)COC(=O)c2nn(C)cc2Cl)cc1 | -3.1 | -6.6 | 4.4 | 0.1 | -18.7
COc1ccc(OCc2nnc(SCC(=O)Nc3cccc(Cl)c3)o2)cc1 | -1.5 | 42.7* | -4.0 | 0.4 | -2.7
Cc1ccc(-c2noc(CCC(=O)NCCCN3CCN(c4ccc(F)cc4)CC3)n2)cc1 | -11.9 | 60.7* | -0.5 | 0.5 | -19.1

Assay outcomes deposited in PubChem by National Center for Advancing Translational Sciences (NCATS).
